# EPAC2 antag = qHTS for Antagonist of cAMP-regulated guanine nucleotide exchange factor 2 (EPAC2): primary screen; Rap guanine nucleotide exchange factor 4 (Homo sapiens), Q8WZA2; EPAC2 GEF exchange of Rap1B-BODIPY-GDP, fluorescence; Potency, µM (highest dose often 114 µM), most hits filed as inhibitors; 360,000 compounds, 0.18% hits; further: nearly all actives have a fitted effect of over 45% in size
# ALOX12 inh = Primary qHTS assay for inhibitors of human arachidonate 12S-lipoxygenase (ALOX12): Round 2. Potency, µM (series often up to 108 µM), most hits filed as inhibitors. purified 12hLO, xylenol orange hydroperoxide absorbance. AID 1671190, 2021. Polyunsaturated fatty acid lipoxygenase ALOX12 (Homo sapiens), P18054. 580,000 compounds, 1.1% hits
# Target sequence (P18054 whole entry, looked up): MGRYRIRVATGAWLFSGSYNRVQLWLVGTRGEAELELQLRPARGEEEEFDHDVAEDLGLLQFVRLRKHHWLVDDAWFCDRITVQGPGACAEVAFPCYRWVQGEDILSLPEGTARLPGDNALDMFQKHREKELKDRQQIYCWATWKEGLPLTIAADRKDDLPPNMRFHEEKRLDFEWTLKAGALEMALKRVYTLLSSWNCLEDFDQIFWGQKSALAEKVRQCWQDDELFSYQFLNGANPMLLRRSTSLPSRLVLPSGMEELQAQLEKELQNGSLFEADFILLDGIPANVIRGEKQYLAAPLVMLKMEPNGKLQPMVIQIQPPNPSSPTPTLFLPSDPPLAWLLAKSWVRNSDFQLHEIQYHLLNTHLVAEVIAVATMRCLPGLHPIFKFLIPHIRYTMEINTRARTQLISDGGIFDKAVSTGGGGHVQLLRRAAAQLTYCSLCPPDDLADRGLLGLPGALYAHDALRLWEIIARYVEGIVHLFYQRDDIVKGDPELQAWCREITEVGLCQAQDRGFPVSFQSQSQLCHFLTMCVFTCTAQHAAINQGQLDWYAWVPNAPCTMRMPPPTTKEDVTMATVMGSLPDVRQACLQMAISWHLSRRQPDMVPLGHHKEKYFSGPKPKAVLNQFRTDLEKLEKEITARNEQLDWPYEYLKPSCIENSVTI
#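 Purified human 12hLO at 150 nM in 25 mM Hepes, 0.01% Triton X-100, pH 7.0, preincubated 15 min at room temperature with compound. Reaction started with 40 uM arachidonic acid, 30 min at room temperature. Hydroperoxide measured by Fe-xylenol orange, 573/405 nm absorbance ratio.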
# EPAC1 ag = qHTS for Agonist of cAMP-regulated guanine nucleotide exchange factor 3 (EPAC1): primary screen; Rap guanine nucleotide exchange factor 3 (Homo sapiens), O95398; EPAC1 agonist qHTS, biochemical assay; response scale: 100% = response to 6.5 mM cAMP; Potency, µM (titrated, usually from 154 µM), most hits filed as activators; 360,000 compounds, 0.073% hits; further: nearly all actives have a fitted effect of over 60% in size
#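 Read-out is the fluorescence drop as BODIPY-GDP leaves Rap1B (480 nm excitation, 540 nm emission), recorded every 5 minutes over 30 minutes. Reactions held 100 nM EPAC1, 250 nM Rap1B–BODIPY-GDP and 50 uM GDP, with 6.5 mM cAMP setting full activation.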
# USP1 inh = Inhibitors of USP1/UAF1: Primary Screen; Ubiquitin carboxyl-terminal hydrolase 1 (Homo sapiens), O94782; AID 743255, 2014; recombinant USP1/UAF1, Ub-Rhodamine cleavage fluorescence; 390,000 compounds, 0.23% hits; Potency, µM (doses to about 57.1 µM), hits mostly inhibitors; further: nearly all actives have a fitted effect of over 60% in size
#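 In this screen, compounds sit with the deubiquitinase complex (1nM) for 15 min at room temperature before Ub-Rho is added at 150nM final. Fluorescence rise is then followed for 6 reads every 60 seconds.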
# EPAC2 agonist = qHTS for Agonist of cAMP-regulated guanine nucleotide exchange factor 4 (EPAC2): primary screen. Rap guanine nucleotide exchange factor 4 (Homo sapiens), Q8WZA2. 360,000 compounds, 0.079% hits. Potency, µM (highest dose often 154 µM), most hits filed as activators. EPAC2 activation, biochemical qHTS; response scale: 100% = 6.5 mM cAMP response. AID 720711, 2013; further: nearly all actives have a fitted effect of over 50% in size
#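 Setup: EPAC2 100 nM, labeled Rap1B complex 250 nM, free GDP 50 uM. Compound titrations pinned in, brief spin, 5 min room temperature incubation. Kinetic fluorescence read over 30 min, normalized to 6.5 mM cAMP.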
# EPAC1 antagonist = qHTS for Antagonist of cAMP-regulated guanine nucleotide exchange factor 3 (EPAC1): primary screen. EPAC1 GEF assay, Rap1b-BODIPY-GDP exchange fluorescence. Potency, µM (doses to about 115 µM), usual class: inhibitors. 360,000 compounds, 0.14% hits; further: nearly all actives have a fitted effect of over 50% in size
# Numbers stand for hits; 0 = inactive; ? = inconclusive; - = no result shown; [ ] = dose if it differs, or a comment. Most compounds without a hit are left out; they make up all but 1.3% or so of the library. The call rests on the fitted dose curve; in most records, active means well fitted curve in the direction sought with a large enough effect; inconclusive means small, poorly fitted or top-dose-only effect, or another doubt; inactive means no such curve, though single readings can be large; an effect the other way counts as inactive or inconclusive.
SMILES,EPAC2 antag,ALOX12 inh,EPAC1 ag,USP1 inh,EPAC2 agonist,EPAC1 antagonist
COc1ccc([C@@H]2C[C@@H](c3ccccc3)Oc3cc(OC)cc(OC)c32)cc1,0,0,0,?,0,0
FC(F)(F)c1ccccc1-c1nc(NCc2cccnc2)c2ccccc2n1,-,45µM,-,-,-,-
COc1ccc(/C(O)=C2/C(=O)C(=O)N(Cc3ccco3)C2c2cccs2)cc1 (centres undefined),0,20µM,0,0,0,0
COc1ccc2oc(=O)c(C(=O)Nc3ccccc3Cl)cc2c1,-,0,-,-,-,-
CCOc1ccc(C(=O)N2CCC3(CC2)NC(=O)N(c2ccc(F)cc2)N3)cc1,-,2.2µM,-,-,-,-
CC1CCC(C)[S+]1c1cc(O)ccc1O (centres undefined),-,10µM,-,-,-,-
O=C(/C=C/c1ccc(O)cc1)c1ccc(NC2=C(N3CCCCC3)C(=O)c3ccccc3C2=O)cc1,0,0,0,15.8µM,0,0
COC(=O)C1CCN(C(=O)c2nn(C(C)C)c(=O)c3ccccc23)CC1,-,0,-,-,-,-
O=C1N(C2CCCCC2)C[C@H]2CN(Cc3ccc(C(F)(F)F)cc3)CCN12,-,0,-,-,-,-
O=C(C1CCCC1)N1CCC2(CC1)NC(=O)N(c1ccccc1)N2,-,2.82µM,-,-,-,-
Cc1cc(C)cc(C(=O)NC2CCN(c3cc(-c4ccc(F)cc4)[nH]n3)C2)c1 (centres undefined),-,0,-,-,-,-
Nc1c(C(=O)C2CC2)sc2nc(-c3cccs3)cc(C(F)(F)F)c12,0,0,0,?,112µM,0
CCc1nnc(NC(=O)Nc2cccc(Cl)c2)s1,-,0,-,-,-,-
CCn1nccc1C(=O)N1CCC2(CCC2OC)CC1 (centres undefined),-,0,-,-,-,-
CC1(NC(=S)Nc2ccc3ccccc3c2)CCS(=O)(=O)C1 (centres undefined),0,0,0,0,0,0
C/C(=N\Nc1ccc([N+](=O)[O-])cc1)c1ccc(N)cc1,0,?,0,0,0,0
CSc1cccc(C(=O)Nc2cc(F)c(F)cc2Cl)c1,-,0,-,-,-,-
O=C(Nc1cccc(F)c1)c1ncoc1-c1cccc(Cl)c1,-,0,-,-,-,-
Fc1ccc(CNC(=S)NCc2ccc(Cl)c(Cl)c2)cc1,-,32µM,-,-,-,-
COc1ccc(N2C(=O)[C@H]3[C@@H](C2=O)C2c4ccccc4C=NN2[C@H]3C(=O)C(C)(C)C)cc1 (some centres undefined),0,?,0,0,0,0
COC(=O)C(c1ccc(Br)cc1)(c1cn(C)c2ccccc12)C(Nc1ccccc1)c1ccccc1 (centres undefined),-,0,-,-,-,-
COc1cc(OC)cc(C(=O)N2CCC3(CC2)NC(=O)N(Cc2ccccc2)C3=O)c1,-,0,-,-,-,-
COc1ccc(-c2nc3c(c(SCC(=O)Nc4ccc(OC)cc4OC)n2)COC(C)(C)C3)cc1,-,0,-,-,-,-
CCCOc1ccc(/C=C(/C#N)c2nc3ccccc3[nH]2)cc1Br,-,0,-,-,-,-
CCN(CC(=O)Nc1c(F)cccc1F)C(=O)CCc1nc2sc3c(c2c(=O)[nH]1)CCCC3,0,14.1µM,0,0,0,?
SMILES,EPAC2 antag,ALOX12 inh,EPAC1 ag,USP1 inh,EPAC2 agonist,EPAC1 antagonist
NC(=O)c1ccccc1NCc1cccc2ccccc12,-,0,-,-,-,-
Nc1nc(N2CCN(Cc3ccc(Cl)cc3Cl)CC2)c2[nH]cnc2n1,-,0,-,-,-,-
O=C1S/C(=C\C=C\c2ccco2)C(=O)N1c1ccc(O)cc1,0,39.8µM,0,0,0,0
COc1ccccc1-c1cc(-c2ccc(=O)[nH]c2)c2cncn2c1,-,22.4µM,-,-,-,-
Cc1ccc(/C=N/n2c(-c3ccccc3)n[nH]c2=S)cc1,0,?,0,0,0,0
Cc1cc2c(cc1C)N(C(=O)CSc1nncn1C)C(C)(C)c1ssc(=S)c1-2,0,?,0,0,0,0
N#Cc1c(O)c2c(-c3ccc(-c4ccccc4O)cc3)csc2[nH]c1=O,-,24.3µM,-,-,-,-
COc1ccc(NC(=O)N[C@@H]2C=C[C@@H](c3c(C)nn(-c4ccc(C(C)C)cc4)c3C)C2)cc1,-,0,-,-,-,-
O=C(Cc1cccs1)N(Cc1ccco1)C1CC1,-,14µM,-,-,-,-
CC(C)(Oc1ccc(Cl)cc1)C(=O)NC1=NN(c2ccccc2)C(=O)C1,0,50µM,0,0,0,0
N#Cc1ccc(NCc2c(F)cccc2Cl)cc1,-,0,-,-,-,-
CN(C)C(CNc1ccc(S(C)(=O)=O)cc1[N+](=O)[O-])c1ccccc1 (centres undefined),0,0,0,0,0,0
CC(C)CCCCCCNC(=S)Nc1ccc(S(=O)(=O)N2CCOCC2)cc1,0,50µM,0,0,0,0
Oc1c(CN2CCOCC2)cc(-c2ccccc2)cc1CN1CCOCC1,0,0,0,0,0,0
CC(C)c1c(O)ccc2c1CC[C@H]1C(C)(C)CCC[C@]21C,?,0,0,0,0,0
CCOC(=O)/C(C#N)=C/c1cccnc1,-,0,-,-,-,-
C[S+](=O)([O-])N1CC2(CCN(Cc3ccc(Cl)cc3)C2)Cc2ccccc21 (centres undefined),-,45µM,-,-,-,-
COc1cc(Cl)c(NC2=CC(=O)C(=O)c3ccccc32)c(OC)c1,0,0,0,28.2µM,0,0
CC(C)c1ccc2oc(-c3ccc(Cl)c(NC(=O)c4cccnc4)c3)nc2c1,-,0,-,-,-,-
Cc1scc(C(=O)NCC2CCCCC2)c1C,-,16µM,-,-,-,-
O=c1cc(CO)oc(CN2CCN(c3ccccc3)CC2)c1O,0,?,0,0,0,0
COc1ccc(C)cc1NC(=O)c1ccccc1NS(=O)(=O)c1ccc(Cl)s1,32µM,?,0,0,0,0
CC(=O)c1ccc(N2CCN(S(=O)(=O)c3ccc(-c4cc(C)[nH]n4)s3)CC2)cc1,-,0,-,-,-,-
COc1ccccc1Cc1c(C(C)(C)C)nc2c3ccccc3ccn12,0,28µM,0,-,0,0
COC(=O)[C@H]1[C@H](CO)[C@H]2Cn3c(ccc(Br)c3=O)[C@H]2N1C(=O)c1ccccn1,-,0.79µM,-,-,-,-
O=C1CC(SC(=S)C2CCCC2=O)C(=O)N1 (centres undefined),0,22.4µM,0,0,0,0
O=C1NC(=S)/C(=C\c2ccc(-c3ccccc3Cl)o2)S1,0,35µM,0,0,0,?
S=c1[nH]nc(-c2ccccc2)n1C1C=CCCC1 (centres undefined),0,44.7µM,0,0,0,0

# From PubChem BioAssay
